Results on 30 molecules are retold here after PubChem BioAssay AID743171 (National Center for Advancing Translational Sciences (NCATS), 2013).

Values joined by “and” are separate entries in the source; they are usually repeats but may differ in a detail not shown here. Identical values can stand only once. Results filed as inconclusive are left out. Active and inactive are the calls of the source. Calls follow the shape of the dose curve; as a rule, active = well fitted inhibition curve with a large enough effect; inconclusive = small, poorly fitted or top-dose-only effect; inactive = flat fitted curve, though single readings scatter.

In the experiment the target is 15-hydroxyprostaglandin dehydrogenase [NAD(+)] (Homo sapiens) (UniProt P15428). The experiment is described as follows: Extended Characterization of HPGD Inhibitors: Activity in Primary Assay (HPGD). Conditions: recombinant HPGD, NADH fluorescence, PGE2 substrate; series mostly up to 57.1 µM; activity, negative = inhibition: at the top concentration. The source says: The central role of HPGD is to inactivate prostaglandins such as prostaglandin E2 (PGE2) or prostaglandin D2 (PGD2). These prostaglandins are involved in a number of processes, including inflammation, differentiation, and cellular signaling, which makes HPGD an important target for pharmacological intervention. Inhibition of 15-PGDH (HPGD) activity was screened by utilizing prostaglandin as an electron donor and NAD+ as an electron acceptor/cofactor. An increase in the fluorescence intensity due to conversion of NAD+ to NADH was used to measure the enzyme activity. All compounds were screened using a qHTS approach, where compounds are assayed using at least seven concentrations to generate concentration-response curves for every compound. Briefly, qHTS uses an inter-plate dilution method where the first plate contains the highest concentration of a set of compounds in DMSO, while subsequent plates contain the same compounds in the same well locations, but at successive lower concentrations. NIH Chemical Genomics Center [NCGC] NIH Molecular Libraries Probe Centers Network [MLPCN] MLPCN Grant: MH084681 Assay Submitter (PI): Structural Genomics Consortium
15-hydroxyprostaglandin dehydrogenase [NAD(+)] (Homo sapiens), sequence (P15428 whole entry, looked up): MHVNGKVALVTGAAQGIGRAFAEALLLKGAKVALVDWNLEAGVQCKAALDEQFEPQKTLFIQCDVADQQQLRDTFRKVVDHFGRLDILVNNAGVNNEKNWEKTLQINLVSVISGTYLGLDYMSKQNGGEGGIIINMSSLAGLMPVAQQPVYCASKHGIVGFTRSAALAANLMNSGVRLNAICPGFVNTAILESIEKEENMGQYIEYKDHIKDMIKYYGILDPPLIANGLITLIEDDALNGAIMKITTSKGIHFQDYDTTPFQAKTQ
Three uL of enzyme (20 nM final concentration) were dispensed to 1536-well Greiner black solid bottom plates. Compounds (23 nL) were transferred via Kalypsys PinTool. The plates were incubated for 15 min at room temperature, and then 1 uL of substrate/cofactor solution (Substrate/cofactor solution: 1 mM NAD+ and 30 uM prostaglandin (Sigma, prostaglandin E2, #P5640)) were added to start the reaction. The plates were immediately transferred to and read 4 times every 30 seconds on a ViewLux High-throughput CCD imager (Perkin-Elmer) using 340 nm excitation and 450 nm emission fluorescence protocol. The fluorescence intensity difference between the last and the first time points, normalized against controls, was used to compute reaction progress.
`COc1cccc(-n2cnc3cc(C(=O)N4CCCCC4)ccc32)c1`: the Potency is 19.2 nM (active). `Cc1cc(-c2nnc3n2CCCCC3)c(C)n1-c1ccc([N+](=O)[O-])cc1`: the Potency was 108 nM (active). Same read-out and setting: for `Cc1cccc(-n2cnc3cc(C(=O)N4CCC(C(F)(F)F)CC4)ccc32)c1` the value was 1520 nM (active); for `CC(C)(C)n1cnc2cc(C(=O)N3CCCCC3)ccc21`, 34.1 nM (active); for `Cc1cc(-c2nnc3n2CCCCC3)c(C)n1-c1ccccc1`, 121 nM (active) and 54.1 nM (active) and 68.1 nM (active). Same read-out and setting: next, `Cc1cc(-c2nnc3n2CCCCC3)c(C)n1-c1cccc(Cl)c1`: 34.1 nM (active); `Cc1cccc(-n2cnc3cc(C(=O)N4CCC(Br)CC4)ccc32)c1`: 76.4 nM (active). On the same count and under the same terms, for `Brc1cnc2nc(SCc3ccncc3)[nH]c2c1` the value was 1520 nM (active).

Take `Brc1cnc2nc(SCc3ccccc3)[nH]c2c1`: the Potency is 8570 nM (active). Still for that read-out and setting: for `Cc1cccc(-n2cnc3cc(C(=O)NC4CCCC4)ccc32)c1` the value was 961 nM (active).

Turning to `CC(C)(C)c1ccc(-n2cnc3cc(C(=O)N4CCCCC4)ccc32)cc1`, the Potency is 54.1 nM (active). Same read-out and setting: next, `CCOC(=O)c1ccc(-n2c(C)cc(-c3nnc4n3CCCCC4)c2C)cc1`: 38.3 nM (active); `Fc1cccc(CSc2nc3ncc(Br)cc3[nH]2)c1`: 341 nM (active).

With `CC(C)(C)c1ccc(CSc2nc3ncc(Br)cc3[nH]2)cc1`, the “activity, negative = inhibition” value was -15.2% (inactive). Take `Cc1cc(-c2nnc3n2CCCCC3)c(C)n1-c1ccc(Cl)c(Cl)c1`: the Potency was 21.5 nM (active). As to `Cc1ccccc1CSc1nc2ncc(Br)cc2[nH]1`, the Potency is 76.4 nM (active). On the same count and under the same terms, next, `CC(C)(C)c1cccc(-n2cnc3cc(C(=O)N4CCCCC4)ccc32)c1`: 171 nM (active); `Cc1cc(-c2nnc3n2CCCCC3)c(C)n1-c1cccc(C(F)(F)F)c1`: 48.2 nM (active); `O=[N+]([O-])c1cccc(CSc2nc3ncc(Br)cc3[nH]2)c1`: 68.1 nM (active). Still for that read-out and setting: next, `Cc1cc(-c2nnc3n2CCCCC3)c(C)n1-c1cccc(C#N)c1`: 76.4 nM (active). On the same count and under the same terms, for `CCCCNC(=O)c1ccc2c(c1)ncn2-c1cccc(C)c1` the value was 1360 nM (active); for `Cc1cccc(-n2cnc3cc(C(=O)N4CCCC(c5ccccc5)C4)ccc32)c1` (stereo not given), 429 nM (active). Consider `Cc1cc(-c2nnc3n2CCCCC3)c(C)n1-c1ccccn1`, for which the Potency is 1080 nM (active). On to `O=C(c1ccc2c(c1)ncn2-c1cccc(C(F)(F)F)c1)N1CCCCC1`, for which the Potency is 48.2 nM (active).

Consider `CC(C)c1cccc(-n2cnc3cc(C(=O)N4CCCCC4)ccc32)c1`, for which the Potency is 68.1 nM (active). Same read-out and setting: next, `N#Cc1ccc(CSc2nc3ncc(Br)cc3[nH]2)cc1`: 482 nM (active). On to `CCCCn1cnc2cc(C(=O)N3CCCCC3)ccc21`, for which the Potency is 68.1 nM (active). Same read-out and setting: next, `COc1ccc(-n2cnc3cc(C(=O)N4CCCCC4)ccc32)cc1`: 19.2 nM (active). Same read-out and setting: for `O=C(c1ccc2c(c1)ncn2-c1cccc(Cl)c1)N1CCCCC1` the value was 12.1 nM (active); for `Cc1cccc(-n2cnc3cc(C(=O)N4CCCCC4)ccc32)c1`, 34.1 nM (active) and 19.2 nM (active).
